ATG4B inh: blocks human ATG4B protease cleavage of LC3 substrate; ATG4B cleavage of LC3-PLA2, NBD-HPC fluorescence, 1 h; AID 504462; inhibition, % at 8.33 µM; 340,000 tested, 0.51% active; in the data active means inhibition above about 40%
Calb FLC: C. albicans growth modulation with fluconazole | 300,000 tested, 0.57% active | growth inhibition, % (test concentration not listed) | C. albicans CaCi-2 (fluconazole-resistant clinical isolate) + fluconazole, Alamar Blue growth, 48 h;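 active means growth inhibition above about 58% in most replicates, limit read from the data, passing the limit was not always enough; inconclusive means exactly half the replicates above a set limit; inactive means most replicates below a set limit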;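 further: all wells also contain fluconazole at 8 µg/ml as a sub-toxic cotreatment; 0% = median of DMSO wells and 100% = median of geldanamycin control wells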
FAS-TE inh: FAS thioesterase (human) inhibition; 360,000 tested, 0.67% active; inhibition, % at 15 µM; P49327; AID 602261; recombinant FAS-TE, OMFH fluorogenic substrate, fluorescence endpoint;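 active means compounds whose normalised, plate-corrected inhibition of enzyme fluorescence in the single-dose primary screen is 50% or more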;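 further: 0% = DMSO with enzyme and 100% = substrate without enzyme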
NadD block: blocks S. aureus nicotinate mononucleotide adenylyltransferase | inhibition, % at 20 µM | 360,000 tested, 0.78% active | purified NadD enzyme, colorimetric absorbance read-out | AID 602399; in the data active means inhibition above about 26%
SUMO Mot1 rescue: SUMOylation pathway inhibition by Mot1-301 growth rescue. S. cerevisiae Mot1-301 growth rescue, ATP luminescence, 38.5C; percent above DMSO median, 100 means doubled. growth rescue, % at 18.8 µM. 320,000 tested, 1% active;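 active means every valid replicate shows activation above 250% relative to neutral control wells; inactive means the rest, any valid replicate at or below 250%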;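 further: OY570 slx delta 5 strain wells were the positive control but not used for scaling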
FAS-TE conf: confirmation of human fatty acid synthase thioesterase inhibitors; shares compounds with FAS-TE inh; recombinant FAS-TE, OMFH fluorogenic substrate, fluorescence; inhibition, % at 15 µM; 2,300 tested, 45% active;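 active means compounds inhibiting the enzyme by at least 50% at 15 µM in any one of the replicates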;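 further: 0% = enzyme with DMSO only and 100% = wells lacking enzyme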
Starred values were filed as active, the others as inactive; ? = inconclusive; . = no result shown. An excerpt weighted towards active compounds, which were near 3.1% of everything screened.

SMILES | ATG4B inh | Calb FLC | FAS-TE inh | NadD block | SUMO Mot1 rescue | FAS-TE conf
Cc1sc(N2CCN(S(=O)(=O)c3ccc4c(c3)NC(=O)CO4)CC2)nc1-c1ccccc1 | -3.1 | 0.3 | 70.5* | 26.9 | -22.5 | 68.2*
O=S(=O)(c1ccc(SCc2ccc(Cl)cc2)nc1)N1CCCC1 | 0.7 | . | 54.1* | 14.7 | 23.9 | 38.3
O=C(COc1ccc([N+](=O)[O-])cc1)Nc1ccc2c(c1)OCO2 | -5.7 | 7.5 | 58.9* | -0.3 | 2.9 | 41.1
Cc1nn(Cc2ccc([N+](=O)[O-])cc2)c(=O)n1N(C)c1ncc(C(F)(F)F)cc1Cl | -12.5 | 60.4 | 79.0* | -4.4 | 206.1 | 65.2*
CCn1c2ccccc2c2cc(NC(=O)COC(=O)c3cc(OC)c(OC)cc3OC)ccc21 | -6.2 | -4.2 | 63.5* | -13.9 | 14.0 | 30.0
Cc1ccccc1N(CC(=O)NCc1ccc2c(c1)OCO2)C(=O)C1CSC(=O)C1 (stereo not given) | 3.1 | -0.4 | 68.8* | -3.5 | 5.9 | 66.5*
COc1ccc(NC(=O)CS(=O)CC(=O)Nc2ccc(-n3cnnn3)c(C)c2)cc1 (stereo not given) | 0.8 | -5.9 | -0.4 | 0.1 | 11.6 | .
COc1ccccc1C(=O)COC(=O)c1cc(S(=O)(=O)N2CCCCC2)ccc1N1CCOCC1 | -1.3 | -1.1 | 37.9 | -1.5 | . | .
COCCN(C(=O)CSc1cc(C)c2ccccc2n1)c1c(N)n(CC(C)C)c(=O)[nH]c1=O | -4.6 | . | -6.3 | 12.3 | -16.3 | .
Cc1ccc(NC(=O)Cn2nc(-c3ccco3)ccc2=O)cc1Cl | -13.2 | -13.9 | 50.3* | -4.8 | 2.1 | 33.4
Cc1cc(C)nc(NS(=O)(=O)c2ccc(NC(=O)Cc3ccccc3)cc2)n1 | 2.8 | -9.3 | -1.6 | 1.1 | -10.9 | .
Cc1cccc(N=C2NC(=O)/C(=C/c3cccn3C)S2)c1C | 18.0 | 1.2 | 2.5 | -5.0 | -20.1 | .
CCCC(=O)OCCNc1cc(SCc2ccco2)c2nonc2c1[N+](=O)[O-] | -6.8 | -32.4 | 25.4 | 8.7 | 12.7 | .
COC(=O)C1=C(C)NC(C)=C(C(=O)OC)C1c1ccc(OC(=O)c2oc3ccccc3c2C)c(OC)c1 | 9.7 | 2.5 | 52.4* | 9.6 | 11.7 | 17.6
COc1ccc(NC(=O)CN(C)C(=O)c2cnc(Cl)c(Cl)c2)cc1 | -8.7 | -6.1 | -0.1 | 1.7 | -10.3 | .
CCC(C)(C)C1CCc2[nH]nc(C(=O)NCCCNC(=O)OC(C)(C)C)c2C1 (stereo not given) | -14.7 | . | 69.4* | 3.4 | -12.1 | 49.6*
Cc1cc(C(=O)OCC(=O)Nc2cccc([N+](=O)[O-])c2)c(C)o1 | 4.3 | . | 65.8* | -4.3 | 6.8 | 61.8*
Cc1cc(NC(=O)CSc2ccc(-c3nc4cc(C)c(C)cc4[nH]3)cn2)no1 | -6.6 | -8.1 | -3.7 | 21.6 | -11.4 | .
CCOc1cc(Br)cc(/C=N/NC(=O)c2cccnc2)c1O | 5.5 | -1.4 | 40.4 | -2.9 | 175.5 | .
O=C(Cc1ccccc1)NS(=O)(=O)c1ccccc1 | . | . | -0.7 | 6.8 | . | .
Cc1ccc(-c2csc(NC(=O)c3cc([N+](=O)[O-])ccc3N3CCOCC3)n2)cc1 | -3.1 | 4.1 | 70.8* | 6.9 | 3.1 | 8.1
COc1ccc2cc3cc(C(=O)N4CCCCCC4)oc3nc2c1 | 5.7 | -4.4 | 74.3* | 0.3 | 307.0 | 55.7*
CNC[C@H]1OCc2ccccc2-c2ccccc2C(=O)N([C@H](C)CO)C[C@H]1C | . | . | -5.1 | -4.0 | . | .
CCN1Cc2c(/C=C/c3ccccc3)nc3ccc(OC)cc3c2N(c2cccc(Cl)c2)C1 | -3.0 | -15.2 | 76.6* | 25.1 | 2.9 | 85.0*
Cc1nnc(Sc2cc(NCCCO)c([N+](=O)[O-])c3nonc23)s1 | -7.4 | 3.1 | 62.7* | -3.9 | . | 69.5*
SMILES | ATG4B inh | Calb FLC | FAS-TE inh | NadD block | SUMO Mot1 rescue | FAS-TE conf
C[C@H](NC(=O)C1CCN(S(=O)(=O)c2ccccc2)CC1)C(=O)NCc1ccc(Cl)c(Cl)c1 | -15.8 | -0.4 | 51.6* | -2.5 | -2.8 | 45.8*
CC(C)Oc1ccc(S(=O)(=O)N2CCOCC2)cc1NC(=O)CSC(=S)N1CCCC1 | . | . | 20.4 | 7.7 | . | .
O=C(CSc1ccc([N+](=O)[O-])cn1)Nc1cc(C(F)(F)F)ccc1N1CCOCC1 | -4.7 | 0.1 | 55.8* | -7.9 | -6.3 | 14.9
Cc1cc(C)c(C(=O)COC(=O)c2cc([N+](=O)[O-])ccc2N2CCOCC2)cc1C | 1.5 | 9.8 | 56.9* | -2.4 | 21.2 | 33.5
CN(CC(=O)Nc1ccc(F)cc1)C(=O)COC(=O)c1cc([N+](=O)[O-])ccc1N1CCOCC1 | -6.0 | 6.9 | 62.5* | -0.7 | 225.7 | 57.7*
Cc1sc2nc(-c3ccc(Br)cc3)oc(=O)c2c1C | -4.2 | 2.9 | 8.3 | -6.3 | -10.1 | .
O=C(c1cc(N2C(=O)C3C4CCC(C4)C3C2=O)ccc1Cl)N1CCN(c2ccc(F)cc2)CC1 (stereo not given) | -9.2 | -8.9 | 14.2 | 4.3 | 221.5 | .
COc1ccc(-c2csc(NC(=S)NC(=O)c3ccccc3)n2)cc1Br | -3.2 | -0.6 | 1.0 | 10.6 | 4.2 | .
CC1=CC(=C(C#N)C#N)c2ccccc2N1C | -3.9 | -2.1 | 61.1* | 4.6 | -7.1 | 24.7
CC(=O)N(Cc1ccccc1)C(CC(=O)NCc1ccccc1)C(=O)O (stereo not given) | -10.1 | . | -10.2 | -6.5 | . | .
O=[N+]([O-])c1cccc(NC(=S)N2CCN(c3ccccn3)CC2)c1 | -5.0 | 8.1 | 16.9 | -1.8 | 2.8 | .
N#CC1CCN(C(=O)c2ccc3c(Cl)c4c(nc3c2)CCCC4)CC1 | -4.3 | 4.9 | 77.9* | -4.0 | 1.4 | 85.5*
CC(=O)Nc1ccc(NC(=O)Nc2cccc3ccccc23)cc1 | -2.4 | 5.9 | -6.6 | -8.5 | 263.8 | .
CCOC1=C2[C@@H](CN(S(=O)(=O)c3ccc(C)cc3)[C@H]2c2cccc3ccccc23)[C@H]2C(=O)N(C3CCCCC3)C(=O)[C@H]2C1 | . | . | 67.4* | 12.3 | . | 12.8
CCN(CC(=O)NCc1ccc(Cl)cc1)C(=O)/C=C/c1ccc(Cl)c([N+](=O)[O-])c1 | 4.0 | 2.0 | 65.0* | -2.5 | 204.0 | 47.0
COC(=O)CS(=O)(=O)c1nnc([C@H](Cc2ccccc2)NC(=O)OC(C)(C)C)o1 | -3.6 | 12.6 | 39.3 | 2.8 | 65.3 | .
COc1ccccc1NC(=O)COC(=O)c1cc(C)nc2ccccc12 | -15.3 | . | 6.2 | 2.8 | 30.0 | .
COc1ccc(C(=O)COC(=O)c2cc([N+](=O)[O-])ccc2N2CCOCC2)c(OC)c1 | -5.4 | -1.7 | 74.6* | 2.4 | -6.6 | 75.3*
Cc1ccc(S(=O)(=O)N2C[C@H]3[C@H]4C(=O)N(C5CCCCC5)C(=O)[C@H]4CC(=O)[C@H]3[C@@H]2c2ccccc2Cl)cc1 | . | . | 62.0* | 4.2 | . | -1.0
N#C/C(=C\c1ccc(OCc2ccc(Cl)cc2)cc1)C(=O)Nc1cccc(C(=O)O)c1 | -1.2 | 4.3 | 52.9* | 16.7 | 2.6 | 4.3
CCOc1ccc(NC(=S)NS(=O)(=O)c2cc(Br)ccc2OCC)cc1 | -9.0 | -55.1 | 1.7 | -0.5 | 12.8 | .
CS(=O)(=O)c1ccc2nc(NC(=O)C3=NN(c4ccccc4)C(=O)CC3)sc2c1 | -15.0 | -6.9 | -1.7 | 1.8 | -6.1 | .
CCOC1=C2[C@H]([C@H]3C(=O)N(c4ccccc4)C(=O)[C@H]3C1)[C@@H](C(C)C)N(S(=O)(=O)c1ccc(C)cc1)[C@H]2c1ccccc1 | . | . | 57.6* | 3.1 | . | 21.1
